Experiments:
Test in all cases: log2 ratio of Biotin-Ahx-Ub-VS probe labelling (fragment/DMSO); higher = less target engagement (more negative = stronger competition), active = hit call of the paper (q ≤ 0.05, log2 ratio ≤ -1)
Conditions in all cases: compound concentration: 200 uM; treatment time: 3 h
USP34 = USP34 (UniProt Q70CQ2)
How it was run: (§1)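 Labelled DUBs from HEK293T lysate were NeutrAvidin-enriched, digested with LysC and trypsin, and run by diaPASEF LC-MS/MS. Before that, each 495 µg sample in Tris/CHAPS/IGEPAL buffer with protease inhibitors was treated in triplicate with fragment at 200 µM or vehicle for 3 h, then with Biotin-Ahx-Ub-VS at 0.5 µM final for 1 h. Values are average log2 ratios of fragment over vehicle by unpaired t-test, based on global-median-normalised Spectronaut label-free quantities from proteins with ≥2 unique peptides.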

USP36 = biological target: T1, USP36 (UniProt Q9P275)
T1 sequence (whole entry): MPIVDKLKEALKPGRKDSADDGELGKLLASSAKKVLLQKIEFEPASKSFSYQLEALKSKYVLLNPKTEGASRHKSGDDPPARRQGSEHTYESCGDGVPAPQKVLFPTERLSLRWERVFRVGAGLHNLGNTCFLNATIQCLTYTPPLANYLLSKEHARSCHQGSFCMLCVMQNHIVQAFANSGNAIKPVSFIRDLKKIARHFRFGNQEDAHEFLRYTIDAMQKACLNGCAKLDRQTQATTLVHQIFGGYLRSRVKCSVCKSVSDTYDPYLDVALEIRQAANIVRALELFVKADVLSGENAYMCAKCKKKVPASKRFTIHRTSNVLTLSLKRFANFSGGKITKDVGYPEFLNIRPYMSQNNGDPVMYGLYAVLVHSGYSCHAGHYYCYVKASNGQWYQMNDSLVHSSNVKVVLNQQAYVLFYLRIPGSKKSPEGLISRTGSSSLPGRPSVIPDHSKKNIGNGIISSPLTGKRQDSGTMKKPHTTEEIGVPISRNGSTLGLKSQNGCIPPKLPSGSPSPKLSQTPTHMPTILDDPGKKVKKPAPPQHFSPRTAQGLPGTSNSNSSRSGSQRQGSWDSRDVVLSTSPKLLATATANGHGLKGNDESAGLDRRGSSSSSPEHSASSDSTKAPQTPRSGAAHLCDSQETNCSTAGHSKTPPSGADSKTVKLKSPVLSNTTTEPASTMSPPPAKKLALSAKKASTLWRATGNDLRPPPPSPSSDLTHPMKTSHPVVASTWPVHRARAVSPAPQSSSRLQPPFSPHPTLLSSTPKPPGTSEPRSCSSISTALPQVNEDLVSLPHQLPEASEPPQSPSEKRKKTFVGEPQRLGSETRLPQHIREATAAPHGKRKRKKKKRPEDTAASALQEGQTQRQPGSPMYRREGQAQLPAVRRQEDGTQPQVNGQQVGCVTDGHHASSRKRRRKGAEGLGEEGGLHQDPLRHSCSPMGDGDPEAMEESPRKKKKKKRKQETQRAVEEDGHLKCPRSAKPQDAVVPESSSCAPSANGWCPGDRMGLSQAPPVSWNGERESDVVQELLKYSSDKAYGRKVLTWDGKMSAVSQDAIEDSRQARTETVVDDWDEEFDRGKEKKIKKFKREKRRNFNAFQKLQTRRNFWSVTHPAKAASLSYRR
How it was run: as §1

USP38 = biological target: T2, USP38 (UniProt Q8NB14)
T2 sequence (whole entry): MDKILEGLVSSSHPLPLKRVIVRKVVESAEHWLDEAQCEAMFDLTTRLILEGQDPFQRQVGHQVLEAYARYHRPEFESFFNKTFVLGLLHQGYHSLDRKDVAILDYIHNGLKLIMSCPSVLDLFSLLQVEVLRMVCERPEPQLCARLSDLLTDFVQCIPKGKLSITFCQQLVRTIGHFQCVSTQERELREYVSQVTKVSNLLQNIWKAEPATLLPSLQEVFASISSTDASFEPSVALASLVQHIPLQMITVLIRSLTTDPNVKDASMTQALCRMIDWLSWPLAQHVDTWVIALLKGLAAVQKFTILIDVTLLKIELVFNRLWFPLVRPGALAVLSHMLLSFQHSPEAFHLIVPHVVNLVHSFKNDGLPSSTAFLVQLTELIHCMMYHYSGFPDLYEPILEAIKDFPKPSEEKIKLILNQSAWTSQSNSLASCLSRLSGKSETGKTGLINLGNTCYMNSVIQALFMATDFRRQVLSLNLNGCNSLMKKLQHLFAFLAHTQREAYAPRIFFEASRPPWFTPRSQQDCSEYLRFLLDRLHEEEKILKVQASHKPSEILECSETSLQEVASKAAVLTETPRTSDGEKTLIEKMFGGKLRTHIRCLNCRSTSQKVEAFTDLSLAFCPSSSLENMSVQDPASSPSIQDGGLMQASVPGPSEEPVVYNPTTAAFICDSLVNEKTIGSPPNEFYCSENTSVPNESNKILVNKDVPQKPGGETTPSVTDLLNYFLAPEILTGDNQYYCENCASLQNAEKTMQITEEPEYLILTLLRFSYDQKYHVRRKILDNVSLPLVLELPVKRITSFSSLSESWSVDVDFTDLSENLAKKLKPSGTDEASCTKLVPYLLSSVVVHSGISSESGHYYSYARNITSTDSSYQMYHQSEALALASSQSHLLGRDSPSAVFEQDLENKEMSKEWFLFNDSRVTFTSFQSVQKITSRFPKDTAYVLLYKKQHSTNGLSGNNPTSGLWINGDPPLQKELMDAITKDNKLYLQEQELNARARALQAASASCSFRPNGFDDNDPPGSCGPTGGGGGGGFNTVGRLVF
How it was run: as §1

USP39 = biological target: T3, USP39 (UniProt Q53GS9)
T3 sequence (whole entry): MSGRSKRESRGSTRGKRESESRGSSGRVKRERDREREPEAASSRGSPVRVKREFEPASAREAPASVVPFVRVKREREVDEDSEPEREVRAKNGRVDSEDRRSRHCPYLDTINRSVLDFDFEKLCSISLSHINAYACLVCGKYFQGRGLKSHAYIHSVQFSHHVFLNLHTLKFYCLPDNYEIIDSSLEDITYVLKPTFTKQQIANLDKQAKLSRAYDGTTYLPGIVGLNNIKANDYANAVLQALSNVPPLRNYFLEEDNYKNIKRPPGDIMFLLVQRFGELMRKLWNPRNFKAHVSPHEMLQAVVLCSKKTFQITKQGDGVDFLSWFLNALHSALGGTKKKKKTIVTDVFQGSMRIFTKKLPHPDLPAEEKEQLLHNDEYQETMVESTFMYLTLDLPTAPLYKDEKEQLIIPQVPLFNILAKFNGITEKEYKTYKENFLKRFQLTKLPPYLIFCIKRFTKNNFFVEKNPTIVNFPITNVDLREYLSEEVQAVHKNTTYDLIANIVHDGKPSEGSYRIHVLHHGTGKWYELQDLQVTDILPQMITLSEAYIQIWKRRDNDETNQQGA
How it was run: as §1

USP4 = biological target: T4, USP4 (UniProt Q13107)
T4 sequence (whole entry): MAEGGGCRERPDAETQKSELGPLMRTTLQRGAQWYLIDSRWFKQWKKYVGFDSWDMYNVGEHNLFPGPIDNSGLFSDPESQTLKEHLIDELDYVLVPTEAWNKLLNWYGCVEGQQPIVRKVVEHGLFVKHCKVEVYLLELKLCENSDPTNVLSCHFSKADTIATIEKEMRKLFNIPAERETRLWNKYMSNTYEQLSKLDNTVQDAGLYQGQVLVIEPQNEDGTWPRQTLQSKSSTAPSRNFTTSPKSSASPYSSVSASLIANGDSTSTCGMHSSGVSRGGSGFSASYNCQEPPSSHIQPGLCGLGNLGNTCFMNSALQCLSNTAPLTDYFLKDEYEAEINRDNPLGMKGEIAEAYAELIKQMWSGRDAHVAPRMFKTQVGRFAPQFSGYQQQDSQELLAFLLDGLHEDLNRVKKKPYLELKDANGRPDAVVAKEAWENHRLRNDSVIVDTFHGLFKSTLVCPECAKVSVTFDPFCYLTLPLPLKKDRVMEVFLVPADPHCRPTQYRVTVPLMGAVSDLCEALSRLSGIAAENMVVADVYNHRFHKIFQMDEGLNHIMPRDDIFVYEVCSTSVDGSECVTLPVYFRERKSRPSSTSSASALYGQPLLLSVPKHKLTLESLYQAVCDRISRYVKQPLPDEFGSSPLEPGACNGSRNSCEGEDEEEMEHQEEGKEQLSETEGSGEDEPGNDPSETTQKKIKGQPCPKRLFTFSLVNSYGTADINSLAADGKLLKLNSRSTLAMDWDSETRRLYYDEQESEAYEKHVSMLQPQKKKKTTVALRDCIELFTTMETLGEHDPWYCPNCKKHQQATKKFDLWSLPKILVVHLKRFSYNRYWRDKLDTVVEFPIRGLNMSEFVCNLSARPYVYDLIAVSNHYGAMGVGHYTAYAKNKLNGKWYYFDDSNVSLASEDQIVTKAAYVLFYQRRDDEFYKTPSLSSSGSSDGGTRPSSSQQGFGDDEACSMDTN
How it was run: as §1

Measured: log2 ratio of Biotin-Ahx-Ub-VS probe labelling

Sequence of USP34 (Q70CQ2 whole entry, the tested form may be a part): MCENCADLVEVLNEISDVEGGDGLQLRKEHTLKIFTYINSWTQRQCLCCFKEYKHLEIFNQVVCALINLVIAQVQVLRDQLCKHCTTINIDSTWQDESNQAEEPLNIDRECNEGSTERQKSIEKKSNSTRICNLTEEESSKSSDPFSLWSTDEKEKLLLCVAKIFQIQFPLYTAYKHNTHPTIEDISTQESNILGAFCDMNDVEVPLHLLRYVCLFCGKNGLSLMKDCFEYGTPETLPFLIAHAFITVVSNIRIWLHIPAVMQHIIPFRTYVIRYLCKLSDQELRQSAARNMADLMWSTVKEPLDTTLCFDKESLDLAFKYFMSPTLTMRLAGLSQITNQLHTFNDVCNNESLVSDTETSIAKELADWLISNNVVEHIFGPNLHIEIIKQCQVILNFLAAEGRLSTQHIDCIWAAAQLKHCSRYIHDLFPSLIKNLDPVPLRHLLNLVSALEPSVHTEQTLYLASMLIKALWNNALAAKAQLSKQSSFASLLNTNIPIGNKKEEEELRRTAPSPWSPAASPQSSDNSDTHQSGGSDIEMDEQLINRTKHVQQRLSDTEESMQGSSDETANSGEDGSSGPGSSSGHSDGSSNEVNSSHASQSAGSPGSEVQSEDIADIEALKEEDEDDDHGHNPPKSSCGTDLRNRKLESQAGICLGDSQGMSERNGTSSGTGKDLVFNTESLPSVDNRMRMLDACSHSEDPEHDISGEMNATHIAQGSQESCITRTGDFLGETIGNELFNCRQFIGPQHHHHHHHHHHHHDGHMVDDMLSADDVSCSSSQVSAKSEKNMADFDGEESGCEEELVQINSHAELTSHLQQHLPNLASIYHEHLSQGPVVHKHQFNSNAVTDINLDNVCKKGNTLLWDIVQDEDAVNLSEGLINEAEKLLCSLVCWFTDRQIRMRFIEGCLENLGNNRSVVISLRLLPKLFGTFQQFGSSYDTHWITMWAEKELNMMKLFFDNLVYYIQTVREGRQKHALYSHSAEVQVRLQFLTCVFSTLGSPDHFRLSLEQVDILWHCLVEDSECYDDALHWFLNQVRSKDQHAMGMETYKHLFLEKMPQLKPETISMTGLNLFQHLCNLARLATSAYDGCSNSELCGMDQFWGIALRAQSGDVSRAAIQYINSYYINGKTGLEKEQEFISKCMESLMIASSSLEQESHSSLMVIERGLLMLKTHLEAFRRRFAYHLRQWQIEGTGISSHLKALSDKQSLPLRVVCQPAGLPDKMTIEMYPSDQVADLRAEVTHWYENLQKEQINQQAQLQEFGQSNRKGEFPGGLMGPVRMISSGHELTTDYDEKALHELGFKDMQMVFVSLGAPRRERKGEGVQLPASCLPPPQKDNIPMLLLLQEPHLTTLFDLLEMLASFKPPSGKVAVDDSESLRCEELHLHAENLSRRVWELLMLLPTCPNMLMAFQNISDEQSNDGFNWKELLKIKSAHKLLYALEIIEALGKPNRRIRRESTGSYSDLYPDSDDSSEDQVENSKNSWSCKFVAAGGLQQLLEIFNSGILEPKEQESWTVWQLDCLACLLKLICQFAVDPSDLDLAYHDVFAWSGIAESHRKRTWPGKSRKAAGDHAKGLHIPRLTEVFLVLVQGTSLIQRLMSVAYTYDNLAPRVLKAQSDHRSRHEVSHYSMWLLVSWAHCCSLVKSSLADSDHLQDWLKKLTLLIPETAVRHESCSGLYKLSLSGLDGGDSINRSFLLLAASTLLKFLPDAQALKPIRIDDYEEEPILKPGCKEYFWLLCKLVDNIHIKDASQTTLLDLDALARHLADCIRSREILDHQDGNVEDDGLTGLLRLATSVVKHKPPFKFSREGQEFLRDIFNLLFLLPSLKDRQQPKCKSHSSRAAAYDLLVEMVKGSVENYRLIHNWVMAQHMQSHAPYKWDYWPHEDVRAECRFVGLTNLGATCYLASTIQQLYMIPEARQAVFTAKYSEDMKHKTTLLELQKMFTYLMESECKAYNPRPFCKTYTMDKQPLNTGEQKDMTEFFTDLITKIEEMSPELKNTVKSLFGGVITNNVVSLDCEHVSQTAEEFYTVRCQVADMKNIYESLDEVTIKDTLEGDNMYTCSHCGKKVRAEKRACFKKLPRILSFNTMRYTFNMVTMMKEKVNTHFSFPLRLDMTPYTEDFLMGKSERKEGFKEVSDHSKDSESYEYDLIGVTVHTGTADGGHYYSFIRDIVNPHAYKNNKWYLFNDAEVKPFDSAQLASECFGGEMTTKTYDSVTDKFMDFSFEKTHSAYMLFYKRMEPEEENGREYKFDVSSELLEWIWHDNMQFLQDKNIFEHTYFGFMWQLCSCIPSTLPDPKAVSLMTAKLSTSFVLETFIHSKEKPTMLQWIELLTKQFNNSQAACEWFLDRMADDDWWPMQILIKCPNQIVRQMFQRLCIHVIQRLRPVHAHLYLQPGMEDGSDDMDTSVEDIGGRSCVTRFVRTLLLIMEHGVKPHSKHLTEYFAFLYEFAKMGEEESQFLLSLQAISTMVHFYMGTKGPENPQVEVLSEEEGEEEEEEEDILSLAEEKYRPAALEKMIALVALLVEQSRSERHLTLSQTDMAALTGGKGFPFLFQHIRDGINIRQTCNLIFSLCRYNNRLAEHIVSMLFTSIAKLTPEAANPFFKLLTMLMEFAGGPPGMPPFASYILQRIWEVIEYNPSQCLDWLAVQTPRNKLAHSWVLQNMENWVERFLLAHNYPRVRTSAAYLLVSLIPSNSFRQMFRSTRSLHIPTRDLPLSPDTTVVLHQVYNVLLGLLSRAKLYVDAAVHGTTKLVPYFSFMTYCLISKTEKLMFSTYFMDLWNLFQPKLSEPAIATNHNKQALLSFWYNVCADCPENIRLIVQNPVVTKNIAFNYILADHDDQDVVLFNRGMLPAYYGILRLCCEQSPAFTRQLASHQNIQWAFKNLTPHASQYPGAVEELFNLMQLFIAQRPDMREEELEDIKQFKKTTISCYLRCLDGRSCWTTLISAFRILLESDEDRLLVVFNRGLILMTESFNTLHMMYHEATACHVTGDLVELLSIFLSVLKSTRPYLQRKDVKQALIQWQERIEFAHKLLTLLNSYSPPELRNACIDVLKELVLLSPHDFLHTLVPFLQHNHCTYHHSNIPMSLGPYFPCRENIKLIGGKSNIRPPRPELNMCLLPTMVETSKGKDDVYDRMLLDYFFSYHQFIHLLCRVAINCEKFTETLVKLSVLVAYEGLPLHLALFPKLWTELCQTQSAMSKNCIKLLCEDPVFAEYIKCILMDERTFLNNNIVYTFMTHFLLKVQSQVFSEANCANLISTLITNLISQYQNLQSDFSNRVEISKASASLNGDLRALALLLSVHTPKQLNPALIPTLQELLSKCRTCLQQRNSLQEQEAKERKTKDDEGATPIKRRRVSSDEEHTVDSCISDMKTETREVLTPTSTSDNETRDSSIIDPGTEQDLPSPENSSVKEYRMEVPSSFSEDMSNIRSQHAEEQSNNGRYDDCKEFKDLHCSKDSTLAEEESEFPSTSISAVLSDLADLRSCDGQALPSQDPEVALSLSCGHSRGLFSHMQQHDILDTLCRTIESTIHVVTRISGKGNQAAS

O=C(CCl)NC(Cn1ccccc1=O)c1ccccc1 (stereo not given)
inactive: USP34 -0.106 | USP36 0.132 | USP38 -0.000312 | USP39 -0.0137 | USP4 -0.127

— the supplement of paper PMC11732987, “Enantioselective OTUD7B fragment discovery through chemoproteomics screening and high-throughput optimisation” (Communications Chemistry, 2025)
